# CYP2C19 inhib = human CYP2C19 inhibition; CYP2C19 Supersomes, luciferin-H EGE luminescence, 30 min; AID 778; inhibition, % at 5 µM; 96,000 tested, 21% active;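 active = CYP2C19 inhibition above a set limit at 5 µM in the primary screen, cut at about 50% in these data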;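 also: plate controls were negative control wells for no effect and 2.5 mM tranylcypromine positive control for full effect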
# CYP2C9 inhib = blocks human cytochrome P450 2C9; P11712; CYP2C9 Supersomes, luciferin-H conversion, luminescence; inhibition, % at 5 µM; 96,000 tested, 20% active;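 active = blocking of liver enzyme CYP2C9 beyond about 50% at 5 µM, limit read from the data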
# PLAP act = activates human placental alkaline phosphatase. P05187. purified PLAP enzyme, luminescent substrate read-out; hits give high values. activation fold at 20 µM. 96,000 tested, 1.2% active; in the data active = activation fold above about 2
# Target sequence (P05187 whole entry, looked up): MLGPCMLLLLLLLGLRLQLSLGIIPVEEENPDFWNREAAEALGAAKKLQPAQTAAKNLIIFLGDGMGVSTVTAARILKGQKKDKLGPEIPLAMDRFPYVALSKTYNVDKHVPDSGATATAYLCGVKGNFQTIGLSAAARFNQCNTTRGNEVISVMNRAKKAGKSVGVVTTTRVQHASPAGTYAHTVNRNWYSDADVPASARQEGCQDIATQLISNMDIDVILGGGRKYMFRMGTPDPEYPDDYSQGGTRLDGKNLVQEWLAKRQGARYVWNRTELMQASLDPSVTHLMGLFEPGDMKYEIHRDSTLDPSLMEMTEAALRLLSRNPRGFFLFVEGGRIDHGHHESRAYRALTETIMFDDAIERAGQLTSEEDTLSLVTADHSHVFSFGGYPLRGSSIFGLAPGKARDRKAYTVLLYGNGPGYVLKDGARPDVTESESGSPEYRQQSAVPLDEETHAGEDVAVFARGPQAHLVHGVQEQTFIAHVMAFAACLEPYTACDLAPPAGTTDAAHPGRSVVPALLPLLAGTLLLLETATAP
# CYP2C9 act = increases human cytochrome P450 2C9 activity. P11712. recombinant CYP2C9, luciferin-H conversion, luminescence; hits give high values; factor 1 = untreated enzyme, 0 = blocked. activation factor at 5 µM. 96,000 tested, 1.4% active;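 active = activation factor of 2 or more for CYP2C9 at a 5 µM dose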;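 also: 0 = sulfaphenazole-blocked wells and 1 = vehicle-only wells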
# CYP2C19 act = cytochrome P450 2C19 (human) activation; P33261; recombinant CYP2C19, luciferin-H EGE luminescence; hits give high values; 0 = fully inhibited enzyme, 1 = untreated enzyme; activation factor at 5 µM; 96,000 tested, under 10 active; AID 1025;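 active = activation factor of at least 2 at 5 µM in the primary screen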;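 also: 0 = wells with 2.5 mM tranylcypromine and 1 = vehicle-only wells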
# Active calls of the source: *; x = no result shown. Most compounds without a hit are left out; they make up all but 31% or so of the library.
SMILES,CYP2C19 inhib,CYP2C9 inhib,PLAP act,CYP2C9 act,CYP2C19 act
Cn1c(SCC(=O)c2ccccc2)nnc1-c1ccc(O)cc1,93*,-78,1,1.8,0.1
Cn1c2ccccc2c2c(C(=O)N3CCN(C(=O)c4ccco4)CC3)cn(C3CCCCC3)c(=O)c21,40,74*,1.5,0.3,0.6
CCOc1ccccc1-c1nc(SCC(=O)O)n[nH]1,-11,-11,1.1,1.1,1.1
CC(=O)c1sc(Nc2nc(C)cc(C)n2)nc1C,15,73*,1.2,0.3,0.9
Cc1ccc(C(=O)N2CCN(c3ccccc3)CC2)cc1C,69*,-47,1.2,1.5,0.3
COc1ccc(C(C[N+](=O)[O-])c2c(-c3ccccc3)cc3ccccn23)cc1 (centres undefined),75*,74*,1.5,0.3,0.2
CCN(CCCNC(=O)CC(C(=O)N1CCc2ccccc21)n1ccnc1)c1cccc(C)c1 (centres undefined),94*,18,1.6,0.8,0.1
Cc1ccc(-c2noc(CCC(=O)NCCc3ccccc3Cl)n2)cc1,33,39,0.8,0.6,0.7
COc1ccc(CCNC2=C(Cl)C(=O)N(CCc3ccc(OC)c(OC)c3)C2=O)cc1OC,27,20,1.1,0.8,0.7
C=CCn1c(CNc2ccccc2)nnc1SCC(=O)N/N=C/c1ccc(O)cc1O,48,10,1,0.9,0.5
CCOc1ccc(-n2c(COc3ccc(C)cc3)nnc2SCC(N)=O)cc1,91*,38,1.8,0.6,0.1
COCCNc1nc(SCc2ccccc2)nc2sc3c(c12)CCC3,28,40,1,0.6,0.7
O=C(CNC(=O)c1ccc(Cl)cc1Cl)OCC(=O)c1ccc2c(c1)OCCO2,31,-75,0.8,1.8,0.7
Cc1ccc(C)c(-c2nn(-c3cc(N4CCN(CCO)CC4)ccc3[N+](=O)[O-])c(=O)c3ccccc23)c1,17,45,1.2,0.5,0.8
Cc1cc(NC(=O)/C=C/c2ccccc2)no1,7,-2,0.7,1,0.9
CC(C)OC(=O)c1nn2c(C(F)(F)F)cc(-c3ccc(Br)o3)nc2c1Br,5,30,1.1,0.7,1
CNc1oc(-c2ccc(C)cc2)nc1P(=O)(c1ccccc1)c1ccccc1,25,81*,1,0.2,0.8
Cc1ccc(NC(=O)CCn2nc(C)cc2C)cc1,74*,-14,1.1,1.1,0.3
C/C=C/Cn1c(Br)nc2c1c(=O)n(C)c(=O)n2C,0,4,1.2,1,1
CCOC(=O)c1sc(NC(=O)C(CC)OC(=O)C(CC(C)C)NC(=O)c2ccccc2)nc1C (centres undefined),55*,22,1.1,0.8,0.5
CCN(CC)C(=O)CCCOc1ccc(Cl)cc1Cl,97*,21,1.2,0.8,0
COc1ccc(C2(CNC(=O)CCC(=O)O)CCCC2)cc1,8,2,1.2,1,0.9
Cc1ccc(S(=O)(=O)n2nc(-c3ccco3)nc2SCc2ccccc2)cc1,55*,70*,1.1,0.3,0.5
CCS(=O)(=O)c1ccc2c(c1)N(S(=O)(=O)c1ccc(OC)cc1)CC(C(=O)O)O2 (centres undefined),x,x,1,x,x
Cc1ccsc1C(=O)OCc1csc(-c2ccccc2)n1,6,-6,0.5,1.1,0.9
SMILES,CYP2C19 inhib,CYP2C9 inhib,PLAP act,CYP2C9 act,CYP2C19 act
COc1ccc(S(=O)(=O)C(C#N)c2nc3ccccc3nc2N2CCCCC2)cc1 (centres undefined),57*,64*,1.2,0.4,0.4
COc1cc2[nH]c(=O)n(Cc3ccccc3Cl)c(=O)c2cc1OC,16,28,1.2,0.7,0.8
O=S(=O)(Nc1ccc(Cc2ccncc2)cc1)c1ccc(Br)s1,72*,100*,1.1,0,0.3
Cc1csc(NC(=O)CCN2C(=O)c3ccccc3S2(=O)=O)n1,7,13,1,0.9,0.9
N#CC1=C2SCCN2C(=O)C(C#N)C12CCCCC2 (centres undefined),45,36,1,0.6,0.5
CC1=NN(c2ccccc2)C(=O)/C1=C\c1c(C)[nH]n(-c2ccccc2)c1=O,-5,51*,0.9,0.5,1
O=C(Nc1ccc2c(c1)OCCO2)c1cccc(S(=O)(=O)N2CCOCC2)c1,5,5,0.8,1,0.9
COc1ccc(/C=C2/C(=O)ON=C2c2ccccc2)cc1OC,-6,-9,0.9,1.1,1.1
CCCCCCSc1nnc(-c2cnn(-c3ccccc3)c2-n2cccc2)n1C,47,61*,1.5,0.4,0.5
CCOC(=O)c1ccc(NC(=O)COc2ccccc2OC)cc1,32,11,1,0.9,0.7
COC(=O)c1ccc(/C=N/OCC(=O)NC2CCCC(C)C2C)cc1 (centres undefined),23,40,0.8,0.6,0.8
Cc1cccc(N(C(=O)CNC(=O)c2ccco2)C(C(=O)NC2CCCC2)c2cccnc2)c1 (centres undefined),-6,-5,1.3,1,1.1
c1ccc(Cn2nnnc2C(c2cccs2)N2CCOCC2)cc1 (centres undefined),63*,5,1,1,0.4
O=C(NCc1ccco1)c1cccc(NC(=O)c2ccco2)c1,30,82*,1.6,0.2,0.7
Cc1cccc(NC(=O)CN(C)S(=O)(=O)c2ccc(Br)cc2)n1,96*,7,1,0.9,0
CC1(C)CCCN(C(=O)c2coc(=O)c(Br)c2)C1,12,13,1.1,0.9,0.9
COc1ccc2c(C(=O)CN3CCN(CCO)CC3)c[nH]c2c1,2,2,1.1,1,1
COc1ccc(C2/C(=C(\O)c3ccc4c(c3)OCCO4)C(=O)C(=O)N2CCCN(C)C)c(OC)c1 (centres undefined),2,4,1.2,1,1
COc1cc(CNC2CCCC2)cc(OC)c1OC,-2,-13,1.1,1.1,1
CCCc1cc(Nc2cccc(OCC)c2)n2ncnc2n1,19,48,2*,0.5,0.8
COc1cccc(CN2CCN(c3ncccn3)CC2)c1,56*,10,1.1,0.9,0.4
O=C(NCC1CCCO1)c1ccc(CS(=O)(=O)c2ccc(Br)cc2)o1 (centres undefined),-4,14,1,0.9,1
O=C(OCC(=O)N1CCCCCC1)c1cccs1,49,-4,0.9,1,0.5
Nc1nonc1C(=O)NCCNCc1c(OCc2ccccc2F)ccc2ccccc12,36,35,0.6,0.7,0.6
COC(=O)c1ccc2c(=O)n(CCCCCC(=O)N3CCN(c4ccccc4)CC3)c(=O)[nH]c2c1,53*,56*,0.9,0.4,0.5
CCN(CC)c1nc(=S)nc(NC(C)(C)C)[nH]1,-2,5,1.6,0.9,1
COc1ccc(CCNC(=O)C2CCN(S(=O)(=O)c3ccc(-n4cnnn4)cc3)CC2)cc1OC,31,29,1.3,0.7,0.7
N#Cc1c(N)n(CCNC(=O)c2cccs2)c2nc3ccccc3nc12,87*,16,0.7,0.8,0.1

# Screening results deposited in PubChem by Sanford-Burnham Center for Chemical Genomics.
